Results from PubChem BioAssay (Tox21).
Inconclusive results are not listed. Values without a mark were called inactive. The source made the active and inactive calls. Calls come from the whole dose curve; as a rule, active = well fitted activation curve with a large enough effect in the signal ratio in the repeat runs (not every such curve was filed as active); inconclusive = weak or mixed curves, or effect the other way; inactive = flat fitted curve, though single readings scatter; the % refers to the signal ratio. Where a SMILES comes first, the peptide text is derived from it.

target: Bile acid receptor (Homo sapiens) (UniProt Q96RI1); experiment: qHTS assay to identify small molecule agonists of the farnesoid-X-receptor (FXR) signaling pathway (AID 743220); settings: HEK293T FXR-UAS-bla, beta-lactamase FRET ratio, 16 h; series mostly up to 62.6 µM
Source text: National Center for Advancing Translational Sciences [NCATS]
NIH Chemical Genomics Center [NCGC]
U.S. Environmental Protection Agency [EPA]
National Institutes of Environmental Health Sciences [NIEHS]
National Toxicology Program [NTP]
U.S. Food and Drug Administration [FDA]
The farnesoid-X-receptor (FXR), a nuclear hormone receptor, is highly expressed in liver, intestine, kidney and adrenal cortex. Natural ligands of FXR are the bile acids (Cholic acid, Chenodeoxy cholic acid etc). FXR is an important regulator of diverse metabolic pathways, including the bile acid homeostasis, lipid and glucose metabolisms. FXR regulates the expression of target genes by binding either as a monomer or as a heterodimer with the retinoid X receptor (RXR). Numerous studies have reported that FXR exerts protective function during cholestasis, diabetes, liver regeneration, and cancer. To identify compounds that activate FXR signaling, GeneBLAzer FXR-UAS-bla HEK 293T cell line (Invitrogen, Carlsbad, CA) containing a beta-lactamase reporter gene under the control of a UAS response element was used to screen the Tox21 10K compound library.
Tox21 Assay Protocol Summary:
FXR-bla cells were dispensed at 5000 cells/5uL/well in 1536-well black wall/clear bottom plates using a Multidrop Combi (Thermo Fisher Scientific, Waltham, MA) dispenser. After the assay plates were incubated at 37C and 5% CO2 for 5 h, 23 nL of compounds dissolved in DMSO, positive controls or DMSO only was transferred to the assay plate by a Pintool station (Kalypsys, San Diego, CA). The assay plates were incubated at 37C for 16 h. After 1 uL of LiveBLAzerTM B/G FRET substrate was added using a Bioraptr Flying Reagent Dispenser (FRD) workstation (Beckman Coulter, Indianapolis, IN), the plates were incubated at room temperature for 2 h, and fluorescence intensity was measured by an Envision plate reader (PerkinElmer, Shelton, CT).
% is set by controls: 0 for no effect and ±100 for the full control effect.

Bile acid receptor (Homo sapiens), sequence (Q96RI1 whole entry, looked up): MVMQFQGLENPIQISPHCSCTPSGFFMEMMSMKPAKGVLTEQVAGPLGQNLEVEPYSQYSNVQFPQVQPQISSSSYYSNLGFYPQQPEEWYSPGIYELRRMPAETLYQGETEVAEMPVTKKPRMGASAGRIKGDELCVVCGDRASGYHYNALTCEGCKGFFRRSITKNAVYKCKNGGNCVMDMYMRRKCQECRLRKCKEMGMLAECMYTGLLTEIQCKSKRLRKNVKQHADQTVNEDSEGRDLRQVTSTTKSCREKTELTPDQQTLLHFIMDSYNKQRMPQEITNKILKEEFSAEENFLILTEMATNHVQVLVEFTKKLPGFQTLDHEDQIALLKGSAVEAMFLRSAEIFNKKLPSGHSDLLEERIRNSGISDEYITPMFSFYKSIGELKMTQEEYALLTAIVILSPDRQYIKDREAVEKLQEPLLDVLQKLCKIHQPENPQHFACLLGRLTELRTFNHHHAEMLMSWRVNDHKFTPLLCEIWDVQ

| SMILES | outcome | activation |
| --- | --- | --- |
| CC12CCC(C1)C(C)(C)C2O (stereo not given) | inactive | – |
| O=S(=O)(O)c1ccc2c(N=Nc3ccc(S(=O)(=O)O)c4ccccc34)c(O)c(S(=O)(=O)O)cc2c1 | – | -0.449% [at 5.95 µM] |
| OCC(O)CN1CCN(c2ccccc2)CC1 (stereo not given) | inactive | – |
| CC1(C)[C@H]2CC[C@](C)(C2)[C@H]1O | inactive | – |
| O=NN(CCCl)C(=O)NC1CCCCC1 | inactive | – |
| Cc1ccnc(N)c1 | inactive | – |
| O=C(O)c1cc2ccccc2nc1C(=O)O | inactive | – |
| CCO | inactive | – |
| O=Cc1ccccc1Cl | inactive | – |
| OC1OCCOC1O (stereo not given) | inactive | – |
| CC1(C)Cc2cccc(N)c2O1 | inactive | – |
| CN(C)C(C)(C)CO | inactive | – |
| O=C(Cn1ccnc1[N+](=O)[O-])NCc1ccccc1 | inactive | – |
| CCCCCC/C=C/C(=O)OC | inactive | – |
| Cn1nnc2c(C(N)=O)ncn2c1=O | inactive | – |
| CCCCCCCCCCCCCCCCCCOCCO | inactive | – |
| CC(=O)C(C)O (stereo not given) | inactive | – |
| N#Cc1ccccc1O | inactive | – |
| CCCCOC(=O)[C@H](C)O | inactive | – |
| CC(=O)N[C@@H](CO)C(=O)N[C@@H](CC(=O)O)C(=O)N[C@@H](CCCCN)C(=O)N1CCC[C@H]1C(=O)O (Ac-SDKP-OH) | inactive | – |

| SMILES | outcome | activation |
| --- | --- | --- |
| CCNC(=O)NCc1cccc(Cl)c1 | inactive | – |
| CCCc1ccc(O)cc1 | inactive | – |
| O=C(O)CSCC(=O)NC1CCSC1=O (stereo not given) | inactive | – |
| c1ccc(B(c2ccccc2)c2ccccc2)cc1 | inactive | – |
| Nc1nnnn1-c1ccccc1 | inactive | – |
| O=C(O)CONC(=O)c1ccccc1 | inactive | – |
| CCCCCCCCCCCCCCC(=O)NC(CO)CCCCCCCCCCCCCC (stereo not given) | inactive | – |
| CCC(=O)CC | inactive | – |
| OC1(c2ccc(Cl)cc2)CCNCC1 | inactive | – |
| CC(C)[C@H]1CC[C@H](C)C[C@@H]1O | inactive | – |
| CSc1cnccn1 | inactive | – |
| C/C=C(\C)C(=O)OCCc1ccccc1 | inactive | – |
| CCn1cc(C(=O)O)c(=O)c2cnc(N3CCCC3)nc21 | – | -0.921% [at 13.2 µM] |
| C=CCCCCCCCCC(=O)OCCCC | inactive | – |
| CCC(C)C(=O)OCCc1ccccc1 (stereo not given) | inactive | – |
| NCc1ccc(S(N)(=O)=O)cc1 | inactive | – |
| N#Cc1cscn1 | inactive | – |
| CCc1occc(=O)c1O | inactive | – |
| Cc1cccc(Cl)c1 | inactive | – |
| CCCCC1CCC(O)CC1 (stereo not given) | inactive | – |
